# An excerpt weighted towards active compounds, which were near 3.5% of everything screened.
# GPR151 ag: activators of human GPR151, primary screen, cell-based, PathHunter beta-arrestin, luminescence | PathHunter beta-arrestin GPR151 cells | G-protein coupled receptor 151 (Homo sapiens), Q8TDV0 | activation, % at 11.2 µM | 650,000 compounds, 1% hits; in the data active = activation above about 4.9%;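 also: 0% = median of compound wells and 100% = cells with positive control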
# Target sequence (Q8TDV0 whole entry, looked up): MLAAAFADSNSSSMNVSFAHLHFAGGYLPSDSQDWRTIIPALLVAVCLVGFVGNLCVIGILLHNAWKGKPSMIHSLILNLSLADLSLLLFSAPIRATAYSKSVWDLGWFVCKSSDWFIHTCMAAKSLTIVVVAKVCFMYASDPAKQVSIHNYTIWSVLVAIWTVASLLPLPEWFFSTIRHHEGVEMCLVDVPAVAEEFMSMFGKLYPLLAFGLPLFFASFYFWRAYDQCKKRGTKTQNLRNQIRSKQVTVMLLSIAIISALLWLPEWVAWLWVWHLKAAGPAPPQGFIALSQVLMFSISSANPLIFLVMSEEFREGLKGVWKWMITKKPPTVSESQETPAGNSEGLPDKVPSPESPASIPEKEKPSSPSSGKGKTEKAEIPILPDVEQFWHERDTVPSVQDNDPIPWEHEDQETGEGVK
# MITF inh: MITF inhibitors, primary screen, biochemical, AlphaScreen, human; Microphthalmia-associated transcription factor (Homo sapiens), O75030; AlphaScreen MITF homodimerization, bead proximity signal; inhibition, % at 2.6 µM; 650,000 compounds, 0.91% hits; AID 1259374, 2018; in the data active = inhibition above about 50%;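 also: 0% = vehicle wells with protein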
# FBW7 activator: FBW7 E3 ligase activators, primary screen, biochemical, AlphaScreen, human; normalized activity (activation), % at 26.1 µM; AID 1259310, 2017; F-box/WD repeat-containing protein 7 (Homo sapiens), Q969H0; 650,000 compounds, 0.13% hits; AlphaScreen FBW7–phospho-cyclin E peptide binding, activator screen; in the data active = normalized activity above about 1.9%;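 also: purified mutant Fbw7 with reduced substrate affinity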
# TEAD-YAP block: TEAD-YAP interaction inhibition, primary screen, TEAD-YAP interaction inhibitor project, luminescence, HEK-TIYL cells. 640,000 compounds, 1.4% hits. TEAD-Gal4/YAP UAS-luciferase luminescence. inhibition, % at 9.12 µM. AID 1259422, 2018; in the data active = inhibition above about 32%;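 also: 0% = median of test compound wells and 100% = reference inhibitor wells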
# Starred values were filed as active, the others as inactive.
SMILES,GPR151 ag,MITF inh,FBW7 activator,TEAD-YAP block
CC(C)(C)OC(=O)N/N=C\c1cccs1,-1,4,5.6*,-27
COc1ccc(/C=C/C(=O)Nc2ccccc2[N+](=O)[O-])cc1Br,3,3,0,-5
COC(=O)Nc1sc2c(c1C(=O)OC)CCCC2,-1,-8,0,6
CCOC(=O)CC1COCCN1Cc1cn[nH]c1-c1ccc2cc(OC)ccc2c1 (configuration not stated),0,13,0,46*
Cc1cnc(Nc2ccncc2)nc1NCc1cccc(C(F)(F)F)c1,2,7,0,45*
CCOc1ccccc1Nc1nnc(SCc2nc3ccccc3c(=O)[nH]2)s1,-1,4,0,-9
CCOC(=O)C1=CN(C(C)C)C=C(C(=O)OCC)C1c1cccc(OC)c1,1,-42,8.5*,-2
COc1cc(C(=O)Nc2ncc(Cc3cccc(Cl)c3)s2)cc(OC)c1OC,2,13,0,54*
CCCNc1nc(Nc2ccc(N3CCOCC3)cc2)nc2c1ncn2-c1ccsc1,4,10,0,47*
Cc1ccnc(NC(=O)C(C)N2Cc3ccccc3C2=O)c1 (configuration not stated),2,-2,0,89*
COc1ccc2cc3c(N)c(C(=O)Nc4ccc5c(c4)OCO5)sc3nc2c1,1,5,0,-35
Cc1c(C(=O)N2CCN(Cc3ccccc3)CC2)sc2ncn(Cc3ccccc3Cl)c(=O)c12,-2,-6,0,-4
COC(=O)CCCNc1ncnc2scc(-c3ccccc3)c12,-1,-2,0,35*
Ic1ccc(Nc2nc3nonc3nc2N2CCOCC2)cc1,0,-5,0,5
Cc1ccc(S(=O)(=O)NC(=O)Nc2ccc(-c3nc4ccc(C)cc4s3)cc2)cc1,-9,16,0,91*
COc1ccc(-c2nc(NCCN(C(C)C)C(C)C)c3ncn(-c4ccsc4)c3n2)cn1,-1,13,0,35*
NC(=O)C1CCN(C(=O)Cc2ccc(Cl)cc2Cl)CC1,1,-1,0,-8
COc1cc(-c2nc(Nc3ccc(C)cc3)c3ccccc3n2)cc(OC)c1OC,2,-12,0,55*
COCCOC(=O)c1[nH]c2c(c1C)C(=O)CC(c1ccc(F)cc1)C2 (configuration not stated),0,7,0,35*
Cc1ccc(CNc2c(-c3ccccc3)c(=O)c2=O)cc1,-1,-1,0,-8
COc1cccc(C2C(C#N)=C(N)Oc3cc4ccccc4cc32)c1 (configuration not stated),1,11,0,43*
CS(=O)(=O)c1cncnc1C1CCCN(C(=O)N2CCCC2)C1 (configuration not stated),-1,6,0,-11
COc1cc(/C=N/NC(=O)CCCNc2ccc(C)cc2)ccc1O,-1,1,0,-3
COCc1c(C(=O)N/N=C/c2cccc(OC)c2O)nnn1-c1nonc1N,0,61*,0,73*
NC(=O)c1sc2nc3c(cc2c1N)CCCCC3,-8,1,0,68*
SMILES,GPR151 ag,MITF inh,FBW7 activator,TEAD-YAP block
CCNC(=O)/C(C#N)=C/c1c(Oc2ccccc2C)nc2ccccn2c1=O,-6,5,0,34*
CCOC(=O)N1CCN(C(=O)C2CCN(Cc3cc(OC)ccc3OC)CC2)CC1,0,41,0,3
CC(C)(C)C(=O)[C@@H]1[C@@H](c2ccc(Cl)cc2)C(C#N)(C#N)[C@H]2C=Cc3ccccc3N12,2,1,0,-13
CCN(CC)C(=O)C1CCCN(Cc2cccc([N+](=O)[O-])c2)C1 (configuration not stated),3,40,0,5
COCc1c(C(=O)N/N=C/c2ccccc2Cl)nnn1-c1nonc1N,1,6,0,-5
CC(C)(C)c1ccc(OCCCC(=O)Nc2nc(-c3ccccc3)cs2)cc1,-1,4,0,-3
O=C(Nc1ccc(Cl)c(C(F)(F)F)c1)c1ccc(NC(=O)C2CCCO2)cc1 (configuration not stated),1,13,0,34*
O=C1N=C(N2CCOCC2)S/C1=C/C=C/c1ccccc1,-1,26,0,45*
O=C(Nc1ccc(Oc2ccccc2)cc1)c1ccc(F)c(S(=O)(=O)NCc2ccc(F)cc2)c1,-1,20,0,42*
O=C(Nc1cccc(O)c1)c1cc(-c2cccnc2)on1,-2,-12,0,-18
O=C(CSc1ncccc1C(=O)O)Nc1ccc2c(c1)OCCO2,0,-1,0,63*
CN(C)c1ccc(-c2nc3cc(NC(=O)c4cccc([N+](=O)[O-])c4)ccc3o2)cc1,0,-8,0,2
COc1ccccc1CC(=O)Nc1cc(OC)c(OC)cc1C(=O)O,0,20,1,12
Oc1cccc(-c2cnn3c(NCCc4ccccn4)ccnc23)c1,0,-13,0,85*
COc1ccc(C(=O)Nn2c(SCC(=O)N3CCN(c4ccccc4)CC3)nc3ccccc3c2=O)cc1,1,-5,0,77*
O=C(CSc1ccc(-c2cccnc2)nn1)NCc1ccccc1Cl,-1,-10,0,-3
CN(C)c1ccc(C2N(C)c3ccccc3N2C)cc1,0,8,0,47*
O=C1CCCN1CCn1cnc2c(NCc3nc4ccccc4[nH]3)nc(Nc3ccc4ncccc4c3)nc21,-2,6,0,59*
O=C(Cc1ccccc1)NCc1c(F)c(F)c(F)c(F)c1F,1,-5,0,10
O=C(Nc1ccc(O)cc1)c1ccc2ccccc2c1,-1,-2,0,47*
O=C1CCCN1CCCNc1nc(-c2ccccc2)nc2c1ncn2-c1ccsc1,1,10,0,30
COCCN1C(=O)/C(=C/c2cc(OC)c(OC)c(OC)c2)SC1=S,-1,11,0,5
OC[C@@H]1CCCN1c1ccnc2c(-c3cccc(O)c3)cnn12,-1,-9,0,100*
CCCC(=O)Nc1nnc(SCC(=O)OCC)s1,1,18,0,2
O=C(O)c1ccc(N2N=C(c3ccccc3)/C(=C/c3ccco3)C2=O)cc1,0,70*,-1,1
COc1cc(Br)c(CN(C)CCN(C)C)cc1OC,1,-16,0,-3
CN1CCN(c2ccc(-c3cc(NCc4ccccc4)nc(N)n3)cc2)CC1,1,-15,0,-13
Cc1ccc(CNC(=O)CNC(=S)N(Cc2ccccc2)Cc2cccs2)cc1,0,9,2.0*,7
COc1ccc(NC(=O)CN(c2cccc(C)c2C)S(=O)(=O)c2ccccc2)cc1,2,15,0,7

# Compound activity from PubChem BioAssay.
